In the supplement of paper PMC13380429:

System: Vero E6 infected with SARS-CoV-2
Assay: inhibition of SARS-CoV-2 cytopathic effect; higher = more antiviral protection, active = above 15
Settings: 48 h

Measured: inhibition of SARS-CoV-2 cytopathic effect

Nc1ncnc2c1ncn2[C@@H]1O[C@@H]2COP(=O)(O)O[C@H]2[C@H]1O [cyclic-AMP]
inactive: 1 nM 3.59% | 8.33 nM -0.53% | 100 nM -1.76% | 833.33 nM -5.14% | 10000 nM 0.34%

Cc1cc(-c2nc(C(=O)Nc3cn(C4CCOCC4)nc3C(N)=O)co2)ccn1
inactive: 1 nM -2.34% | 8.33 nM -3.32% | 100 nM -0.57% | 833.33 nM -4.01% | 10000 nM -5.6%

CCCCCCCCCCCCCCCC[n+]1ccccc1 [cetylpyridinium]
inactive: 1 nM 1.63% | 8.33 nM 0.22% | 100 nM 1.76% | 833.33 nM -0.25% | 10000 nM -21.9%

O=C(O)Cc1cccc(OCCCN(Cc2cccc(C(F)(F)F)c2Cl)CC(c2ccccc2)c2ccccc2)c1
inactive: 1 nM 0.26% | 8.33 nM 0.75% | 100 nM 2.25% | 833.33 nM 0.38% | 10000 nM 8.79%

COC(=O)Nc1nc2cc(C(=O)c3ccccc3)ccc2[nH]1 [mebendazole]
inactive: 1 nM -1.33% | 8.33 nM 0.93% | 100 nM -0.07% | 833.33 nM 0.95% | 10000 nM 0.89%

N#C[C@@H]1C[C@@H]2C[C@@H]2N1C(=O)[C@@H](N)C12CC3CC(CC(O)(C3)C1)C2
inactive: 1 nM -1.01% | 8.33 nM -0.66% | 100 nM 0.62% | 833.33 nM 0.34% | 10000 nM 2.08%

COc1ccc(Br)cc1S(=O)(=O)NC(=O)/C=C/c1ccccc1Cc1ccc2ccccc2c1
inactive: 1 nM 1.22% | 8.33 nM 1.19% | 100 nM 1.93% | 833.33 nM 3.35% | 10000 nM -0.51%

Cc1cc(Nc2cc(C)c(C#N)c(N[C@@H](C)CCCC(C)(C)O)n2)n[nH]1
inactive: 1 nM -1.85% | 8.33 nM -0.28% | 100 nM -1.25% | 833.33 nM -6.81% | 10000 nM -8.95%

Nc1ccccc1S(N)(=O)=O [2-aminobenzenesulfonamide]
inactive: 1 nM 0.91% | 8.33 nM 2.45% | 100 nM 3.94% | 833.33 nM 3.53% | 10000 nM -0.71%

O=c1[nH]c(=O)n([C@H]2C[C@H](O)[C@@H](CO)O2)cc1C(F)(F)F [trifluridine]
inactive: 1 nM -2.13% | 8.33 nM 0.14% | 100 nM 0.73% | 833.33 nM 1.01% | 10000 nM -1.77%

CN(C)CC[C@@](O)(c1ccccc1)c1ccccc1Cl [clofedanol]
inactive: 1 nM 1.53% | 8.33 nM 1.3% | 100 nM 1.86% | 833.33 nM 1.12% | 10000 nM 2.42%

CN1CCc2c(c3ccccc3n2Cc2ccccc2)C1 [mebhydrolin]
inactive: 1 nM -0.15% | 8.33 nM 2.44% | 100 nM 1.76% | 833.33 nM -0.47% | 10000 nM -1.08%
